# Sampled rows, rich in hits. Any-hit rate of the full collection: about 12%.
# Arbovirus inh = antivirals against arbovirus infection, primary screen, cell-based, full library, 10K replicate subset | 200,000 compounds, 0.37% hits | AID 1251, 2008 | arbovirus infection cell-based antiviral screen | inhibition, % at 10 µM; in the data active = inhibition above about 30%
# L major viab = Leishmania major promastigote growth inhibition, primary screen; AID 1063, 2008; 200,000 compounds, 9% hits; inhibition, % at 10 µM; Leishmania major promastigotes, resazurin fluorescence viability; in the data active = inhibition above about 50%;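 note: promastigotes grown with compound for 44 hours at 28 °C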
# CHOP inh = inhibitors of CHOP promoter induction, primary screen, cell-based, unfolded protein response, luciferase reporter; CHO-K1 CHOP-promoter luciferase, tunicamycin-induced, 15-18 h; inhibition, % at 10 µM; 220,000 compounds, 3.8% hits;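 active = compounds that reduced the stress-induced luciferase reporter signal by more than about 70% of percent inhibition, limit read from the data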
# WT yeast gro inh = growth inhibition of WT strain, primary screen, mitochondrial fusion inhibitor project, WT and mutant strains, chemical genetic. inhibition, % at 10 µM. AID 1362, 2008. 190,000 compounds, 2.1% hits. mitochondrial fusion phenotypic screen; in the data active = inhibition above about 58%; tested in S. cerevisiae
# Hits are given with their value; . = inactive; / = not tested or not shown.
SMILES,Arbovirus inh,L major viab,CHOP inh,WT yeast gro inh
COc1cc(Nc2ncnc(N)n2)cc(OC)c1,/,/,.,/
O=S(=O)(c1cccc2nsnc12)N1CCN(C/C=C\c2ccccc2)CC1,.,94.3,.,.
Cc1ccc(-n2c(SCC(N)=O)nnc2-c2ccccn2)cc1C,.,.,.,.
Cc1nn(-c2ccccc2)c(NC(=O)c2cccs2)c(-c2ccccc2)c1=O,.,.,.,.
O=C(CCc1ccc(Oc2cc([N+](=O)[O-])cc([N+](=O)[O-])c2)cc1)N1CCCCC1,.,92,.,.
CC(C)(C)c1ccc(OCc2ccc(C(=O)N/N=C/c3ccc(O)c(O)c3)cc2)cc1,.,100,.,.
COc1ccc(CCN2C(=O)CC(N3CCN(S(=O)(=O)c4ccccc4)CC3)C2=O)cc1 (stereo not drawn),.,63.4,.,.
O=C(COc1cccc(-n2cnnn2)c1)Nc1ccccc1,.,.,.,.
Cc1csc(NC(=O)c2cc[n+]([O-])cc2)n1,.,.,.,.
COc1ccc(NC(=S)NCCSc2ccc(C)cc2)c(OC)c1,/,.,/,/
COc1ccc(NS(=O)(=O)c2cc([N+](=O)[O-])ccc2N/N=C\c2c(C)[nH]c3ccccc23)cc1,.,98,.,.
COc1ccc(/C=C/C(=O)Nc2cc(F)ccc2C)cc1S(=O)(=O)N1CCOCC1,.,.,.,.
NC(N)=NCCSSCCN=C(N)N,/,/,.,/
O=C(NNC(=O)C1CCN(Cc2ccc(F)cc2Cl)CC1)Nc1ccc([N+](=O)[O-])cc1,.,.,.,.
CC(C)c1ccc(NC(=O)c2cc(S(=O)(=O)NCC3COc4ccccc4O3)ccc2F)cc1 (stereo not drawn),.,.,81,62
COc1ccc(C2N(c3ccc4c(c3)OCCO4)C(=O)C2(F)F)cc1OC (stereo not drawn),/,/,.,/
CC(C)(C#CC(O)(c1ccccc1)c1ccccc1)N1CCCC1,.,.,.,.
COC(=O)c1ccccc1NC(=O)C1CCN(S(=O)(=O)c2cc(C)ccc2OC)CC1,.,75.8,.,.
Cc1ccc(NC(=O)C(Nc2ccccc2)c2ccccc2)cc1 (stereo not drawn),.,88,.,.
Cc1ccccc1NC(=O)COC(=O)Cc1ccsc1,.,.,.,/
Cc1cc(Cl)c(S(=O)(=O)N2CCCCCC2)cc1OCC(N)=O,.,67,.,.
O=C1NC(=O)/C(=C\c2ccc(OCc3cccc([N+](=O)[O-])c3)cc2)N1,.,.,76.0,.
CN(C)CCCN(C(=O)c1ccc(N2C(=O)CCC2=O)cc1)c1nc2c(F)cccc2s1,.,.,.,.
Cc1nnc(SCc2cc(=O)[nH]c(/N=C(\N)Nc3ccccc3Sc3ccccc3)n2)s1,.,.,.,.
COc1ccccc1NC(=O)C1=C(C)Nc2nnnn2C1c1cc(Br)ccc1OC (stereo not drawn),.,96.7,.,.
SMILES,Arbovirus inh,L major viab,CHOP inh,WT yeast gro inh
OC(COc1ccccc1)CN1CCN(CC(O)COc2ccccc2)CC1 (stereo not drawn),.,87,.,.
COc1ccc(C(c2nnnn2C2CCCC2)N2CCc3ccccc3C2)cc1OC (stereo not drawn),.,60,.,.
O=C(NC1CCCCC1)C(c1ccc(F)cc1)N(Cc1ccco1)C(=O)Cn1nnc2ccccc21 (stereo not drawn),.,.,74.0,.
CC(/C=C1\SC(=S)N(CCCC(=O)Nc2ccc(C(=O)O)cc2)C1=O)=C\c1ccccc1,.,.,.,.
Cc1c(C(=O)Nc2cccc(Cl)c2)c2ccccn2c1CCc1ccncc1,.,75,.,.
C/C(=N\O)C(C)NC(=O)c1ccccc1 (stereo not drawn),.,.,.,.
COc1ccc(NC(=O)c2cc(-c3cc(C)ccc3O)n[nH]2)cc1Cl,.,.,78,.
O=C1CCCC(=O)N1c1ccc(NCCOCCO)c([N+](=O)[O-])c1,.,.,.,.
Cc1cccc(OCC(=O)N/N=C/c2cc([N+](=O)[O-])ccc2N2CCOCC2)c1,.,86.7,.,.
O=C(O)c1ccccc1C(=O)NNc1cccc(Cl)n1,.,.,.,.
Cc1ccc(S(=O)(=O)N(c2ccc(Br)cc2)C2C=CS(=O)(=O)C2)cc1 (stereo not drawn),.,.,.,.
CCOC(=O)CSc1c(-c2cccs2)[nH]c2ccccc12,.,.,.,64
Cc1onc(-c2ccccc2)c1C(=O)/C=C/N(C)C,/,/,.,/
Cc1csc2c(SCC(=O)NNC(=O)C(Cl)Cl)ncnc12,/,/,.,/
Cc1ncc(CN2CCN(CCc3ccccc3)C(CCO)C2)s1 (stereo not drawn),.,63.5,.,.
O=C(CCCn1cc([N+](=O)[O-])cn1)Nc1cccnc1,/,/,.,/
CCOC(=O)Nc1c(Cl)n(C)c(=O)n(C)c1=O,/,/,.,/
CN1/C(=C\C(=O)Nc2ccc(Br)cc2)C(C)(C)c2ccccc21,.,.,82,87
CCN(C(=O)Cn1nc(C(=O)O)c2ccccc2c1=O)C1CCCCC1,.,.,.,.
COc1ccc2nc(NC(=O)c3cccc(S(=O)(=O)N4CCOCC4)c3)sc2c1,.,.,.,.
O=C(N/N=C/c1c[nH]c2ccccc12)c1sc2ccccc2c1Cl,.,.,.,.
O=C(c1cccc(Br)c1)N1CCN(c2cnn(-c3ccccc3)c(=O)c2Cl)CC1,.,84,.,.
O=C1NC(=Nc2ccccc2)c2ccc([N+](=O)[O-])cc21,.,66.8,.,.
O=[N+]([O-])c1ccccc1/C=N/Nc1nnc(-c2ccccc2)c(-c2ccccc2)n1,.,.,.,.
COc1cc(/C=N/NC(=O)/C(=C/c2ccccc2)CCO)ccc1O,.,.,.,.
SMILES,Arbovirus inh,L major viab,CHOP inh,WT yeast gro inh
CN1CCN(C(=O)C(N)Cc2ccccc2)CC1 (stereo not drawn),.,.,.,.
CN(C)CCCN1C(=O)c2cccc3c(Br)ccc(c23)C1=O,.,100,.,.
OCCNCc1cc(Br)ccc1OCc1ccc(Cl)cc1,.,93,.,.
CC1CC(=O)Nc2ccccc2N1C(=O)CN1CCN(c2ccccc2)CC1 (stereo not drawn),.,.,80,.
O=C(CCNS(=O)(=O)c1cccc2nonc12)NCCc1ccc(Cl)cc1,.,.,76,.
O=c1c2cn[nH]c2nc(SCc2cc(=O)n3cc(Br)ccc3n2)n1-c1ccc(Br)cc1,.,.,.,.
Cn1cncc1C(=O)c1ccccc1,/,/,.,/
Cc1cc(-n2c(C)cc(C(=O)CSc3nnc4sc5ccccc5n34)c2C)no1,.,.,.,.
Cc1cccc(NC(=O)Cn2c(O)c(N=NC(=O)c3ccccc3O)c3ccccc32)c1,.,.,82.9,.
COc1ccc2nc(/N=C(\N)NC(=O)C(C)(C)C)nc(C)c2c1,.,50.8,.,.
Cc1cccc(C)c1OCCn1nc(C(=O)O)c2ccccc2c1=O,.,.,71.9,.
Cn1c(SCC(=O)NC(=O)Nc2ccccc2)nnc1-c1ccncc1,/,/,.,/
O=C(NC(=S)Nc1ccc(NC(=O)c2cccs2)cc1)c1cc2ccccc2o1,.,85,76,.
CCOC(=O)N1CCN(C(=O)C2CCN(S(=O)(=O)c3cc(Cl)ccc3Cl)CC2)CC1,.,99,.,.
Cc1ccc(OCc2nnc(SCc3cc(=O)[nH]c4ccccc34)n2-c2ccccc2)cc1,.,73,.,.

# Bioassay records (PubChem BioAssay)
